S1P4 ag: activates the human S1P4 receptor | O95977 | S1P4-expressing cell line, agonist reporter assay | activation, % at 4.98 µM | 220,000 compounds, 0.35% hits | AID 1509; in the data active = activation above about 11%;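 note: 0% = DMSO vehicle and 100% = reference agonist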
KCC2 mod: KCC2 (human) Cl- transport modulation; B-score of Tl+ flux slope (higher = more flux/activation; lower = inhibition) at 10 µM; Q9H2X9; AID 1456; 190,000 compounds, 2.2% hits; KCC2 cells, thallium flux FluoZin-2 fluorescence;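 active = thallium flux slope and its plate-corrected score both differing from the plate sample mean at a set confidence after two filtering rounds, in either direction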;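 note: slope of fluorescence scaled to starting intensity during 10 to 20 s after thallium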
Target sequence (Q9H2X9 whole entry, looked up): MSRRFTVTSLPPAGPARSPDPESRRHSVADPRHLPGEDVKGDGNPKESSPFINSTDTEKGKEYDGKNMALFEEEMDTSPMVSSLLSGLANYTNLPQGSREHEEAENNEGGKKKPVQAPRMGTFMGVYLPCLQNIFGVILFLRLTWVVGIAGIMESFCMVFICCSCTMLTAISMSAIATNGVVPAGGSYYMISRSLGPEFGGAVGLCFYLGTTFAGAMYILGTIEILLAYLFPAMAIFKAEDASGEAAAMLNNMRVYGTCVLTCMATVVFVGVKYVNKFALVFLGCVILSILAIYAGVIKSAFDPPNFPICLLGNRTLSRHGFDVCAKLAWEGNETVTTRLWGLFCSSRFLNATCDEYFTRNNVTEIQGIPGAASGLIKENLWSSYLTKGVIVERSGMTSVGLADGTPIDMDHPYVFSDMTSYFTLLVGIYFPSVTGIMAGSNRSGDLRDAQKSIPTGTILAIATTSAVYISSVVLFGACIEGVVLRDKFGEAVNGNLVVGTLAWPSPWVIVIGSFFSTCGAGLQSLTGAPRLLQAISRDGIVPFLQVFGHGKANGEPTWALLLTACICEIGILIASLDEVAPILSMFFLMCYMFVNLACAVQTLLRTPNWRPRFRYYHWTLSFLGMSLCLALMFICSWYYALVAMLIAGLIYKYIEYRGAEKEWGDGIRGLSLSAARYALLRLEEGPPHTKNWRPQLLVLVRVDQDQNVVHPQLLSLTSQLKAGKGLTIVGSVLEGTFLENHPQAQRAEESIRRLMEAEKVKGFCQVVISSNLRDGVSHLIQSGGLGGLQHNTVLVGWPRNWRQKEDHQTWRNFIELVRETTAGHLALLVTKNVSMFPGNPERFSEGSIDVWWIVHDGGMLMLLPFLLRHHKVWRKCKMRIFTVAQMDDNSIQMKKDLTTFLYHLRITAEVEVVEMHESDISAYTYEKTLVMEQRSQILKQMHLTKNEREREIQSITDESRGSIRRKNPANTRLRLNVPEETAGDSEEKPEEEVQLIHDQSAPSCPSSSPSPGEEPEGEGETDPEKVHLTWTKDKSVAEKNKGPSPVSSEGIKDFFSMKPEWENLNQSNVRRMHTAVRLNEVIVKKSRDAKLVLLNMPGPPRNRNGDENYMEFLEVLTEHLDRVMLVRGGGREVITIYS
ROMK mod: human ROMK K+ channel modulation, primary screen. P48048. 130,000 compounds, 2% hits. AID 1918. B-score at 10 µM. Tet-inducible ROMK, thallium flux fluorescence; actives lie on both sides;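 active = signal ratio slope over the read window, or its plate-corrected B-score, at least 3 SD from the plate mean, either direction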;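 note: B-score of the F/F0 ratio slope over 7 to 12 s after thallium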
S1P4 antag: human S1P4 receptor antagonism. O95977. S1P4-expressing cells, antagonist mode, reporter read-out. inhibition, % at 4.98 µM. 220,000 compounds, 0.26% hits; in the data active = inhibition above about 29%;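 note: 0% = wells stimulated with agonist and 100% = vehicle wells without agonist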
S1P3 antag: S1P3 (human) receptor antagonism | 170,000 compounds, 0.27% hits | Q99500 | inhibition, % at 4.98 µM | CHO S1P3 NFAT-BLA reporter, FRET fluorescence, antagonist mode | AID 485;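 active = inhibition above the plate cutoff, the mean inhibition of test wells on that plate plus 3 SD, cut at about 28% in these data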;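 note: cells challenged with S1P at its EC80 of 0.8 µM; blue over green emission ratio from cleaved BLA substrate after 4 h stimulation; 0% = S1P-stimulated wells and 100% = unstimulated DMSO-only wells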
RAM inhibit: blocks the yeast RAM network | S. cerevisiae dse1pr::URA3 reporter, 5-FOA growth OD615, 2 d; analog-sensitive cbk1-as2 kinase mutant strain | inhibition, % at 50 µM | 190,000 compounds, 1.8% hits | AID 868;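 active = inhibition above a set limit, 3 SD over mean compound inhibition, cut at about 8.4% in these data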;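 note: 0% = DMSO-only wells with no growth and 100% = 10 µM 1-NA-PP1 full growth; inhibition rescues growth on 5-FOA so higher OD means more RAM inhibition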
KCC2 sec1: confirmation of human KCC2 transport modulators; shares compounds with KCC2 mod; HEK293-KCC2, thallium flux, FluoZin2 fluorescence; hits give high values; normalised thallium flux (F/F0 slope) at 10 µM; 3,700 compounds, 15% hits;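 active = thallium flux slope above the same plate's solvent-only control mean plus 3 SD; inconclusive = the two replicate wells disagree; inactive = no significant difference from solvent-only control wells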
KCC2 bumet counter: thallium flux persisting under bumetanide in KCC2 cells, counter-screen secondary assay. shares compounds with KCC2 mod. normalized thallium flux at 10 µM. AID 1714. HEK293-KCC2 + bumetanide/ouabain, thallium flux FluoZin2; hits give high values. 3,700 compounds, 49% hits;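 active = thallium entry rate above the same plate's blocked-transporter control wells by more than 3 SD; inconclusive = the two repeat wells disagree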;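 note: raw slope of fluorescence over initial fluorescence between 10 and 20 s after thallium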
KCC2 secondary2: confirmation of human KCC2 transport modulators. shares compounds with KCC2 mod. HEK293-KCC2, thallium flux FluoZin2 fluorescence; actives lie on both sides; F/F0 rise rate, 10–20 s post-thallium. normalized thallium flux at 10 µM. 3,700 compounds, 23% hits. AID 1715;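 active = thallium flux slope more than 3 SD above or below the plate's solvent-only control mean, mostly below; inconclusive = the two repeat wells disagreed; inactive = no significant shift from solvent-only controls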;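 note: raw slope with 0.1% DMSO as baseline and bumetanide as block control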
HEK293 Tl flux: counter-screen for KCC2 modulators: effect in parental HEK293 cells; 3,700 compounds, 46% hits; thallium flux FluoZin2, ouabain; baseline-ratio fluorescence slope, 10–20 s after thallium; thallium flux rate (normalised fluorescence) at 10 µM; shares compounds with KCC2 mod;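 active = thallium flux rate significantly above the same plate's solvent-only control wells, beyond their mean plus 3 SD; inconclusive = the two replicate wells gave conflicting results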
KCC2 retest ouab: confirmation of human KCC2 modulators with ouabain | shares compounds with KCC2 mod | HEK293-KCC2, thallium flux FluoZin2 fluorescence; bidirectional: low = inhibitor, high = activator | raw Tl+ flux slope (below DMSO = inhibition, above = activation) at 10 µM | 3,700 compounds, 48% hits;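 active = thallium flux slope beyond 3 SD from same-plate DMSO control mean in most replicates, usually higher, sometimes lower; inconclusive = repeat tests gave conflicting results; inactive = no significant difference from controls in most replicates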;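 note: slope of initial-normalized fluorescence between seconds 10 and 20 after thallium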
HEK counter2: counter-screen for KCC2 modulators: effect in parental HEK293 cells; shares compounds with KCC2 mod; thallium flux FluoZin-2 fluorescence slope; thallium flux slope at 10 µM; 3,700 compounds, 33% hits;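 active = thallium flux slope above the same plate's solvent-control mean plus 3 SD in both duplicate wells; inconclusive = duplicate wells that disagreed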;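 note: run without ouabain in cells lacking the KCC2 cotransporter; slope of fluorescence scaled to its starting value between 10 and 20 s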
The depositor's hits bear a star; ? = inconclusive; · = not tested or not shown. Hits are enriched below; roughly 5.1% of the tested compounds scored in any of these assays.

SMILES | S1P4 ag | KCC2 mod | ROMK mod | S1P4 antag | S1P3 antag | RAM inhibit | KCC2 sec1 | KCC2 bumet counter | KCC2 secondary2 | HEK293 Tl flux | KCC2 retest ouab | HEK counter2
O=S(=O)(c1ccccc1)c1ncc(C(F)(F)F)cc1O | 0.7 | 0.642 | · | -5.9 | 2.9 | 1.7 | · | · | · | · | · | ·
COc1ccc(NS(=O)(=O)c2cc([N+](=O)[O-])ccc2N/N=C\c2c(C)[nH]c3ccccc23)cc1 | 2.9 | -0.579 | -0.121 | 7.3 | · | 5.9 | · | · | · | · | · | ·
Nc1ccc2oc(-c3cccs3)nc2c1 | 2.5 | -3.89* | 0.829 | -11.3 | 10.8 | -0.7 | 0.00703 | 0.00525 | 0.031 | 0.00845 | 0.0187 | 0.0114
CN(C)C(=S)NC(=O)C12CC3CC(C)(CC(C)(C3)C1)C2 | 1.4 | 16.8* | · | 3.0 | -2.1 | · | ? | 0.0386* | 0.0338 | 0.0161* | 0.0251* | 0.0197*
CC(C)CNC(=O)c1ccc(COc2ccc(Cl)cc2Cl)o1 | 1.3 | -4.03* | · | -28.5 | · | 2.0 | 0.00536 | 0.00494 | 0.0233* | 0.00617 | 0.0134* | 0.00913
O=C(NC1CCCC1)NS(=O)(=O)c1ccccc1Cl | -1.2 | 5.67* | 0.00787 | 2.3 | 1.8 | 1.0 | 0.00756 | 0.00587 | 0.0278 | 0.00663 | 0.0198 | 0.00938
CCN1CCN(C(=O)NCc2ccccc2)CC1 | 1.7 | 1.47 | 1.3 | -8.2 | -19.0 | · | · | · | · | · | · | ·
CCOC(=O)n1cc(-c2cnc(CNC(=O)C(C)(c3ccccc3)c3ccccc3)o2)c2ccccc21 | 0.8 | -0.371 | -0.714 | -10.0 | 2.0 | 1.9 | · | · | · | · | · | ·
COc1ccc(-c2csc(NC(=O)CN3C(=O)CCC3=O)n2)cc1 | 0.2 | 0.0459 | -0.732 | 8.1 | -7.0 | 2.6 | · | · | · | · | · | ·
Cc1nc(SCC(=O)NCC(F)(F)F)c2c(-c3cccs3)csc2n1 | 4.4 | 1.08 | · | -19.2 | 3.5 | 3.7 | · | · | · | · | · | ·
COc1ccc(CCNc2cc(-c3ccccc3)nc3ncnn23)cc1 | 1.3 | 4.74* | · | -5.7 | · | 2.8 | 0.00712 | 0.00426 | 0.0273 | 0.0068 | 0.0169 | ?
COc1ccc(C(C)(C)C)cc1NC(=O)c1cc(S(=O)(=O)N(C)C)ccc1N1CCCC1 | -1.5 | -0.623 | · | -5.9 | 8.3 | 4.0 | · | · | · | · | · | ·
NS(=O)(=O)c1cccc(NS(=O)(=O)c2cccc(C(F)(F)F)c2)c1 | 0.2 | 1.87 | 0.32 | -2.5 | -7.8 | · | · | · | · | · | · | ·
COc1cccc(OCCNC(=O)c2cc([N+](=O)[O-])cc([N+](=O)[O-])c2)c1 | -0.9 | -1.08 | 0.684 | -7.7 | -14.1 | 1.9 | · | · | · | · | · | ·
O=[N+]([O-])c1ccccc1/C=C/C=N/n1c(-c2ccccc2)n[nH]c1=S | -2.0 | 9.28* | 0.804 | 9.5 | -10.2 | 1.8 | 0.0128* | 0.0949* | 0.0331 | 0.0112* | 0.0409* | 0.0118*
O=C1CN(c2nc(-c3cccs3)nc3sc4c(c23)CCCC4)CCN1 | -0.8 | 16.3* | 1.27 | -24.7 | 11.9 | 3.6 | 0.00749 | 0.00976* | 0.0304 | 0.0103* | ? | 0.0105
CCOc1ccc(-c2nnn(CC(=O)NCc3ccc(OC)cc3)n2)cc1OCC | -1.4 | 0.978 | · | 7.9 | 1.9 | 0.6 | · | · | · | · | · | ·

From PubChem BioAssay
